In PubChem BioAssay:
Values without a mark were called inactive. For some of these results: Results with a measured potency or affinity are listed apart. The source made the active and inactive calls. Unless noted, the rule behind the calls is not given here.

Key:
[1] = antimalarial activity against Dd2 strain (AID 2302;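 active = growth inhibition above 50% at the single 2 µM test dose, taken to imply half-maximal potency below 2 µM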;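 note: 0% = DMSO untreated growth and 100% = chloroquine plus artemisinin killed control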); settings: P. falciparum Dd2 in RBCs, LDH growth readout, 72 h; at 2 µM; stronger effect = higher value
[2] = human hepatoma cell viability loss – ATP luminescence, cytotoxicity control for P. falciparum antimalarial project, primary screen (AID 2303;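 active = inhibition above 50%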;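 note: 0% = DMSO wells and 100% = digitonin-killed cells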); settings: HepG2 viability, 24-48 h, at 10 µM, stronger effect = higher value
[3] = biological target: L-lactate dehydrogenase (Plasmodium falciparum (isolate CDC / Honduras)) (UniProt Q27743); assay: PfLDH activity inhibition – cell lysate, 3D7 strain, counter-screen for P. falciparum growth inhibition project (AID 2304);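 note: 0% = vehicle and 100% = reference inhibitor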; settings: P. falciparum 3D7 crude extract, LDH APAD/NBT absorbance; at 2 µM; stronger effect = higher value
L-lactate dehydrogenase (Plasmodium falciparum (isolate CDC / Honduras)), sequence (Q27743 whole entry, looked up): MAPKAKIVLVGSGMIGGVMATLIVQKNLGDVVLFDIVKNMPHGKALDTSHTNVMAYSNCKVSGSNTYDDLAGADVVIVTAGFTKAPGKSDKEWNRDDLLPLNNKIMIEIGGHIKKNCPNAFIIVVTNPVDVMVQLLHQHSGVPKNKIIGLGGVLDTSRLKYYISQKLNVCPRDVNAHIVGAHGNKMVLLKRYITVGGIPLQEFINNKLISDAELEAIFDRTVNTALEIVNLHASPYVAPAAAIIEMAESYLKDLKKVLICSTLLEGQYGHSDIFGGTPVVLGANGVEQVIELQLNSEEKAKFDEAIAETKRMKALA

[4] = inhibition of 3D7 malaria parasite growth – strain 3D7 (AID 2306);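 note: 0% = DMSO wells and 100% = chloroquine plus artemisinin control wells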; settings: P. falciparum 3D7 erythrocytic growth, LDH absorbance, 72 h; at 2 µM; stronger effect = higher value
[5] = biological target: Calcium-dependent protein kinase 1 (Plasmodium falciparum (isolate 3D7)) (UniProt P62344); assay: PfCDPK1 kinase inhibitors, biochemical, TCAMS library (AID 1159585; cut-off not given, nearly all actives have IC50 up to about 0.98 µM;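 note: inhibitors leave more ATP so luminescence rises with inhibition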); settings: recombinant PfCDPK1, Kinase-Glo ATP depletion luminescence
Calcium-dependent protein kinase 1 (Plasmodium falciparum (isolate 3D7)), sequence (P62344 whole entry, looked up): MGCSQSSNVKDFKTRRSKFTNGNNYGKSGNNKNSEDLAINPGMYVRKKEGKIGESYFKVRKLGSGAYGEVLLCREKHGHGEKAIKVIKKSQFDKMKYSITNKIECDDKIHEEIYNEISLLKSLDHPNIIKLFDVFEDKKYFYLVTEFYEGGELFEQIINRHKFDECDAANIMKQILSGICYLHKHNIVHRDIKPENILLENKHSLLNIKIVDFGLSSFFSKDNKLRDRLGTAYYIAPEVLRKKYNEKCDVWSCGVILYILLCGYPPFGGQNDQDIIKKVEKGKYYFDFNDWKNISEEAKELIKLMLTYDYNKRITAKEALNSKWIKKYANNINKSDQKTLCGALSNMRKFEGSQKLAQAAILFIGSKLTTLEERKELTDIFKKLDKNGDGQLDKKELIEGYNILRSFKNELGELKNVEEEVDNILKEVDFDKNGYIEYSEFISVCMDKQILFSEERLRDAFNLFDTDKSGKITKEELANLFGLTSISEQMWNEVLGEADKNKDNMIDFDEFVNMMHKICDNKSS

[6] = biological target: Plasmodium falciparum protein kinase 6 (PK6, PF3D7_1337100) (UniProt Q8IDW1); assay: PfPK6 kinase inhibitors, biochemical, TCAMS library (AID 1159586); settings: recombinant PfPK6, Kinase-Glo ATP depletion luminescence
Plasmodium falciparum protein kinase 6 (PK6, PF3D7_1337100), sequence (Q8IDW1 1-305): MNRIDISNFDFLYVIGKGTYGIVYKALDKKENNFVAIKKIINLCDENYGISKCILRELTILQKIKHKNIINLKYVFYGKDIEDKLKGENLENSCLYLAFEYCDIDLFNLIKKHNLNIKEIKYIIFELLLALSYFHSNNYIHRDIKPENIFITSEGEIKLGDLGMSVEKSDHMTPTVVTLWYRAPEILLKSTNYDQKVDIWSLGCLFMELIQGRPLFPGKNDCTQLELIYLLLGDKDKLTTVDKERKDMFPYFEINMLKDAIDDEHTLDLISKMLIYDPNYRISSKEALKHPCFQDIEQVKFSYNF

[7] = biological target: Protein kinase 7 (PK7), Plasmodium falciparum 3D7 (PF3D7_0213400) (UniProt Q7YTF7); assay: inhibition of Plasmodium PK7 catalytic activity – biochemical, TCAMS antimalarial set, Kinase-Glo luminescence (AID 1159587); settings: recombinant PfPK7, Kinase-Glo ATP depletion luminescence
Protein kinase 7 (PK7), Plasmodium falciparum 3D7 (PF3D7_0213400), sequence (Q7YTF7 1-343): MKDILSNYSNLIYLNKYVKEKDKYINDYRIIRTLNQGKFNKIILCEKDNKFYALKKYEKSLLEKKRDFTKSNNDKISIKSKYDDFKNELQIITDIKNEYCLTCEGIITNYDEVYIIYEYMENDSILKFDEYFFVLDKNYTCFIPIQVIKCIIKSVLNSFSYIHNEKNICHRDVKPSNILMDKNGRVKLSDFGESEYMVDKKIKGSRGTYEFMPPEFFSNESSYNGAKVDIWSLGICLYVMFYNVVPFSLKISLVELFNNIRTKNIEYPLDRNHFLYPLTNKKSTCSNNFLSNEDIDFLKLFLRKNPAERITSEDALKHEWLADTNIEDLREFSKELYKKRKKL

[8] = biological target: Calcium-dependent protein kinase 4 (Plasmodium falciparum (isolate 3D7)) (UniProt Q8IBS5); assay: PfCDPK4 kinase inhibitors, biochemical, TCAMS library (AID 1159588; cut-off not given, nearly all actives have IC50 up to about 0.91 µM); settings: recombinant PfCDPK4, Kinase-Glo ATP depletion luminescence
Calcium-dependent protein kinase 4 (Plasmodium falciparum (isolate 3D7)), sequence (Q8IBS5 whole entry, looked up): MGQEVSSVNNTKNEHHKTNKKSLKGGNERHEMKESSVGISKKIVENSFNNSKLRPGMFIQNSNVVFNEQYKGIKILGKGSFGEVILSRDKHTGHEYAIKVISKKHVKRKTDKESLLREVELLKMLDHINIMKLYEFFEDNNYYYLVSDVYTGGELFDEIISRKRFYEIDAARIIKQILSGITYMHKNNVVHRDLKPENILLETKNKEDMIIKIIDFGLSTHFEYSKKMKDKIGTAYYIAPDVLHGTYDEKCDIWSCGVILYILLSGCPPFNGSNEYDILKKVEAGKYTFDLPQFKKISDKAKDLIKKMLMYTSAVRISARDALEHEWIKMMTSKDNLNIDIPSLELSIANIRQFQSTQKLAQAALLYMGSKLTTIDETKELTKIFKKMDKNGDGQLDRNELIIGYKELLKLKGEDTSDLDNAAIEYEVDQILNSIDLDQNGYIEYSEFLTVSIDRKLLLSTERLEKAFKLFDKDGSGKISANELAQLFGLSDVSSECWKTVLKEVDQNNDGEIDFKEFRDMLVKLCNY

| SMILES | growth inhibition [1] | inhibition [2] | inhibition [3] [%] | growth inhibition [4] | outcome [5] | outcome [6] | outcome [7] | outcome [8] |
| --- | --- | --- | --- | --- | --- | --- | --- | --- |
| FC(F)(F)c1cccc(CCNc2nccc(NCc3ccc(Cl)cc3Cl)n2)c1 | 59% (active) | 8% | 1 | 97% (active) | inactive | inactive | inactive | inactive |
| CN(C)S(=O)(=O)c1ccc(C(=O)N(c2nc(-c3ccccc3)cs2)C2CCCCC2)cc1 | 46% | 7% | -3 | 98% (active) | inactive | inactive | inactive | inactive |
| Cc1[nH]c2ccccc2c1C(=O)CSc1nn(-c2ccccc2)c(=S)s1 | 99% (active) | -6% | -1 | 100% (active) | inactive | inactive | inactive | inactive |
| Cc1[nH]c(C)c(-c2ccc(-c3ccc(C#N)cc3)nc2)c(=O)c1Br | 87% (active) | 5% | 7 | 97% (active) | inactive | inactive | inactive | inactive |
| COc1ccccc1NC(=O)NC1CCN(CCCCCNC(=O)/C=C/c2ccc(Cl)c(Cl)c2)CC1 | 15% | 4% | -1 | 100% (active) | inactive | inactive | inactive | inactive |
| Cc1cccc2[nH]c(-c3cccc(-c4cccc(CN5CCC(CO)CC5)c4)c3)nc12 | 90% (active) | 4% | -6 | 101% (active) | inactive | inactive | inactive | inactive |
| C=CCc1cc(Br)ccc1OCCCOc1c(C)nc(N)nc1N | 96% (active) | 56% (active) | -3 | 94% (active) | inactive | inactive | inactive | inactive |
| CCOc1ccc(-c2nonc2NC(=O)c2ccc(F)cc2)cc1OCC | 99% (active) | 36% | 0 | 102% (active) | inactive | inactive | inactive | inactive |
| O=C(Nc1ccc(-c2cccc(-c3nc4ccccc4[nH]3)c2)cc1)Nc1ccsc1 | 90% (active) | 56% (active) | -7 | 101% (active) | inactive | inactive | inactive | inactive |
| COc1cc(NCCCCNc2ccc(Cl)c(Cl)c2)nc2ccccc12 | 68% (active) | 22% | 2 | 100% (active) | inactive | inactive | inactive | inactive |
| Cc1[nH]c(C)c(-c2ccc(/C=C/c3ccccn3)cc2)c(=O)c1Cl | 96% (active) | -9% | -2 | 97% (active) | inactive | inactive | inactive | inactive |
| Cc1ccc(CNC(=O)[C@H](CCCN)Nc2cc(C)nc(NCC3CCCCC3)n2)cc1 | -2% | 1% | 0 | 90% (active) | inactive | inactive | inactive | inactive |
| CCC(=O)Nc1ccc(C(O)CN2CCC3(C=Cc4ccccc4O3)CC2)cc1 (stereo not drawn) | 47% | 48% | -1 | 93% (active) | inactive | inactive | inactive | inactive |
| Cc1ccc(-c2ccc3c(c2)C=C(C(=O)NC2CCN(CCNC(=O)c4cccc(C(F)(F)F)c4)CC2)CCC3)cc1 | 56% (active) | 25% | -3 | 100% (active) | inactive | inactive | inactive | inactive |
| O=c1[nH]c(Cc2ccccc2)nc2ccc(Cl)cc12 | 76% (active) | 13% | 3 | 92% (active) | inactive | inactive | inactive | inactive |
| Cc1cccc(-n2c(Nc3ccc(C)c(Cl)c3)nc3ccc(S(=O)(=O)NC(C)C(C)C)cc32)c1 (stereo not drawn) | 97% (active) | -9% | 4 | 97% (active) | inactive | inactive | inactive | inactive |
| Cc1cc(NN=Cc2ccccn2)c2cc(C(F)(F)F)ccc2n1 | 100% (active) | -10% | -4 | 102% (active) | inactive | inactive | inactive | inactive |
| Cc1cc(CN2CCCN(c3ccc4c(c3)CCN(Cc3ccc(-c5ncc[nH]5)cc3)CC4)CC2)n(C)n1 | 8% | 5% | 5 | 86% (active) | inactive | inactive | inactive | inactive |
| O=c1cc(NCCCNC2CCOc3c(Cl)cc(Cl)cc32)[nH]c2ccccc12 (stereo not drawn) | 88% (active) | -7% | -3 | 100% (active) | inactive | inactive | inactive | inactive |
| Cn1cccc1C(=O)C(=O)Nc1ccc(-c2ccc(-c3nc4ccc(F)cc4[nH]3)cc2)cc1 | 33% | 44% | -3 | 92% (active) | inactive | inactive | inactive | inactive |
| Oc1ccc(Cc2cc(Oc3c(I)cc(CCc4ncc[nH]4)cc3I)ccc2O)cc1 | 32% | 10% | -3 | 101% (active) | inactive | inactive | inactive | inactive |

| SMILES | growth inhibition [1] | inhibition [2] | inhibition [3] [%] | growth inhibition [4] | outcome [5] | outcome [6] | outcome [7] | outcome [8] |
| --- | --- | --- | --- | --- | --- | --- | --- | --- |
| CCOC(=O)N1CCN(CCCNc2c3ccccc3nc3ccccc23)CC1 | 20% | 5% | 2 | 90% (active) | inactive | inactive | inactive | inactive |
| COc1cc(/C=C/C(=O)NC2CCC(N3CCC(c4ccccc4C)CC3)CC2)cc(OC)c1 (stereo not drawn) | 11% | 51% (active) | -4 | 89% (active) | inactive | inactive | inactive | inactive |
| O=C(Nc1cccc(-c2ccc(-c3nc4ccc(F)cc4[nH]3)cc2)c1)c1ccncc1 | 96% (active) | 52% (active) | -5 | 101% (active) | inactive | inactive | inactive | inactive |
| Cc1cccc2[nH]c(-c3ccc(-c4ccc(CN5CCCC(N)C5)cc4)s3)nc12 (stereo not drawn) | 100% (active) | 29% | -9 | 101% (active) | inactive | inactive | inactive | inactive |
| N#Cc1ccccc1Sc1ccccc1C(=O)Nc1ccc2ccccc2n1 | 85% (active) | -3% | 0 | 92% (active) | inactive | inactive | inactive | inactive |
| CNC(=O)c1cc(S(=O)(=O)N2CCN(c3ccccn3)CC2)cs1 | 100% (active) | -2% | -3 | 99% (active) | inactive | inactive | inactive | inactive |
| CC(C)N(CCOc1ccc2c(c1)N(C(=O)Nc1ccc(Cl)c(Cl)c1)CC2)C(C)C | 39% | 15% | 3 | 101% (active) | inactive | inactive | inactive | inactive |
| CCCC(CC)n1ccc2c3c(N)nc(N)nc3ccc21 (stereo not drawn) | 97% (active) | 67% (active) | 0 | 94% (active) | inactive | inactive | inactive | inactive |
| Brc1ccccc1CNc1ccnc(NCCn2ccnc2)n1 | 33% | 72% (active) | 4 | 99% (active) | inactive | inactive | inactive | inactive |
| c1cc(CNCC2CCCO2)cc(-c2csc(-c3nc4ccccc4[nH]3)c2)c1 (stereo not drawn) | 6% | 5% | 2 | 91% (active) | inactive | inactive | inactive | inactive |
| CC(C)CNc1c2c(nc3cnn(-c4c5c(nc6cn[nH]c46)CCCC5)c13)CCCC2 | -2% | 7% | -5 | 100% (active) | inactive | inactive | inactive | inactive |
| O=C(c1ccc([N+](=O)[O-])o1)N1CCC(Cc2ccc(C(F)(F)F)cc2)CC1 | 99% (active) | 38% | -2 | 101% (active) | inactive | inactive | inactive | inactive |
| CCCNCc1ccc(-c2ccc(CN(Cc3cccs3)C(=O)C3CCN(C)CC3)cc2)nc1 | 35% | 10% | -3 | 99% (active) | inactive | inactive | inactive | inactive |
| N#Cc1ccc2c(c1)CN(CCC1CCC(NC(=O)c3cc4cnccc4[nH]3)CC1)CC2 (stereo not drawn) | 28% | 13% | -2 | 97% (active) | inactive | inactive | inactive | inactive |
| NC1=NC2(CCCC2)N(c2ccc(Cl)cc2)C(N)=N1 | -1% | -8% | -6 | 97% (active) | inactive | inactive | inactive | inactive |
| CC(C)CCN1CCC(Oc2ccc(NC(=O)c3ccc4ncccc4c3)cc2Cl)C1 (stereo not drawn) | 14% | 33% | -4 | 95% (active) | inactive | inactive | inactive | inactive |
| c1ccc2ncc(CNCCCCCCCCNCc3cnc4ccccc4c3)cc2c1 | 4% | 8% | -3 | 88% (active) | inactive | inactive | inactive | inactive |
| CCCCn1c(SC(C)C)nc2c(c1=O)C1(CCCCC1)Cc1ccccc1-2 | 60% (active) | 1% | -2 | 99% (active) | inactive | inactive | inactive | inactive |
| COc1cccc(C(=O)Nc2ccc(S(=O)(=O)c3cc4c(cc3OC)CCN(C)CC4)cc2)c1 | 3% | -11% | -1 | 86% (active) | inactive | inactive | inactive | inactive |
| Cc1ccc(Cn2nc(Cl)c(N3CCCNCC3)cc2=O)cc1NC(=O)Nc1ccc(-c2ccccc2)cc1 | 55% (active) | 90% (active) | -1 | 101% (active) | inactive | inactive | inactive | inactive |
